Results published in PubChem BioAssay AID1159580 (chemical genetic matrix, 2015).
“And” between values parts separate entries of the source, which are not always exact repeats. Identical values can stand only once. Screen size: about 5,500 compounds; about 2,000 (36%) were called active. Not shown: some 18% with an inconclusive outcome. Rule as the data show it: active = normalized growth mostly below about 0.91 (no sharp cut-off); inconclusive = no clear call, values can overlap the other calls; inactive = mostly above about 0.92. The list shows a part of the results. Where a SMILES comes first, the peptide text is derived from it. [ ]: non-standard residue; d: D form. Orn = NCCC[CH](N)C(=O)O

Assay: chemical genetic growth profiling, strain panel (AID 1159580);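 also: tested at 20 µM; growth read once vehicle control cultures reached saturation at 30 °C; 1 = growth at the plate median or of vehicle wells; lower values mean less growth of the strain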
Settings: S. cerevisiae deletion strains, growth OD

Measured: normalized growth

CC(C)CC1NC(=O)C(CCCN)NC(=O)C(C(C)C)NC(=O)C2CCCN2C(=O)C(Cc2ccccc2)NC(=O)C(CC(C)C)NC(=O)C(CCCN)NC(=O)C(C(C)C)NC(=O)C2CCCN2C(=O)C(Cc2ccccc2)NC1=O (stereo unspecified) (cyclo(FPV[Orn]LFPV[Orn]L); configuration not given here)
active: locus YDL185W, strain tfp1, stronger effect = lower value 0.249 | locus YDL192W, strain arf1, stronger effect = lower value 0.104 | locus YDR137W, strain rgp1, stronger effect = lower value 0.307 | locus YDR195W, strain ref2 0.363 | locus YER155C, strain BEM2 (second series), stronger effect = lower value 0.775 | locus YIL073C, strain SPO22, stronger effect = lower value 1.52 [resistant]
inactive: locus YAL013W, strain DEP1, stronger effect = lower value 1.01 | locus YAL021C, strain ccr4, stronger effect = lower value 0.995 | locus YAL026C, strain drs2, stronger effect = lower value 0.911 | locus YAL030W, strain snc1, stronger effect = lower value 1.03 | locus YBL061C, strain skt5, stronger effect = lower value 1.02 | locus YBR009C, strain hhf1, stronger effect = lower value 1.01 | locus YBR021W, strain FUR4, stronger effect = lower value 0.931 | locus YBR023C, strain chs3, stronger effect = lower value 1.01 | locus YBR171W, strain sec66, stronger effect = lower value 1.07 | locus YBR229C, strain ROT2, stronger effect = lower value 1.01 | locus YBR231C, strain swc5, stronger effect = lower value 0.934 | locus YBR279W, strain paf1, stronger effect = lower value 1.02 | locus YCL011C, strain gbp2, stronger effect = lower value 1.02 | locus YCL016C, strain dcc1, stronger effect = lower value 1 | locus YCL029C, strain bik1, stronger effect = lower value 0.986 | locus YCL061C, strain MRC1, stronger effect = lower value 1.03 | locus YCL069W, strain vba3, stronger effect = lower value 1.03 | locus YCR088W, strain abp1, stronger effect = lower value 1.03 | locus YDL005C, strain med2, stronger effect = lower value 1.02 | locus YDL035C, strain GPR1, stronger effect = lower value 0.992 | locus YDL040C, strain nat1, stronger effect = lower value 1.02 | locus YDL074C, strain BRE1, stronger effect = lower value 0.964 | locus YDL101C, strain DUN1, stronger effect = lower value 1 | locus YDL134C, strain PPH21, stronger effect = lower value 1.01 | locus YDR001C, strain nth1, stronger effect = lower value 1.03 | locus YDR069C, strain doa4, stronger effect = lower value 0.905 | locus YDR101C, strain arx1, stronger effect = lower value 0.998 | locus YDR150W, strain NUM1, stronger effect = lower value 1.02 | locus YDR159W, strain sac3, stronger effect = lower value 1.02 | locus YDR162C, strain NBP2, stronger effect = lower value 1.01 | locus YDR297W, strain sur2, stronger effect = lower value 1.03 | locus YDR318W, strain mcm21, stronger effect = lower value 1.01 | locus YDR334W, strain swr1, stronger effect = lower value 1.02 | locus YDR335W, strain msn5, stronger effect = lower value 1.05 | locus YDR388W, stronger effect = lower value 0.989 | locus YDR392W, strain spt3, stronger effect = lower value 0.963 | locus YDR502C, strain sam2, stronger effect = lower value 0.997 | locus YEL003W, strain gim4, stronger effect = lower value 1.01 | locus YEL037C, strain rad23, stronger effect = lower value 1.04 | locus YEL061C, strain CIN8 (second series), stronger effect = lower value 1.04 | locus YEL061C, strain CIN8, stronger effect = lower value 1.02 | locus YER015W, strain faa2, stronger effect = lower value 1.01 | locus YER016W, strain bim1, stronger effect = lower value 1.03 | locus YER110C, stronger effect = lower value 0.987 | locus YER111C, strain swi4, stronger effect = lower value 1.05 | locus YER155C, strain BEM2, stronger effect = lower value 0.991 | locus YER167W, strain BCK2, stronger effect = lower value 1.02 | locus YFR010W, strain ubp6, stronger effect = lower value 1.01 | locus YGL078C, strain dbp3, stronger effect = lower value 0.993 | locus YGL167C, strain pmr1, stronger effect = lower value 1.04 | locus YGL173C, strain kem1, stronger effect = lower value 1.02 | locus YGL227W, strain vid30, stronger effect = lower value 1.05 | locus YGL240W, strain doc1, stronger effect = lower value 0.992 | locus YGL248W, strain PDE1, stronger effect = lower value 1.01 | locus YGL253W, strain hxk2, stronger effect = lower value 1.03 | locus YGR078C, strain PAC10, stronger effect = lower value 1.07 | locus YGR135W, strain pre9, stronger effect = lower value 0.981 | locus YGR229C, strain SMI1, stronger effect = lower value 0.844 | locus YGR252W, strain gcn5, stronger effect = lower value 0.924 | locus YHR013C, strain ard1, stronger effect = lower value 1.1 | locus YHR027C, strain rpn1, stronger effect = lower value 1.05 | locus YHR030C, strain SLT2, stronger effect = lower value 1 and 0.948 | locus YHR079C, strain IRE1 (second series), stronger effect = lower value 1.01 | locus YHR079C, strain IRE1, stronger effect = lower value 0.993 | locus YHR094C, strain hxt1, stronger effect = lower value 1.01 | locus YHR129C, strain ARP1, stronger effect = lower value 1.02 | locus YHR142W, strain chs7, stronger effect = lower value 1.02 | locus YIL066C, strain RNR3, stronger effect = lower value 0.999 | locus YIL125W, strain kgd1, stronger effect = lower value 1 | locus YIR030C, strain dcg1, stronger effect = lower value 1 | locus YJL092W, strain hpr5, stronger effect = lower value 1.04 | locus YJL095W, strain BCK1 (second series), stronger effect = lower value 1.02 | locus YJL095W, strain BCK1, stronger effect = lower value 0.965 and 0.972 | locus YJL115W, strain asf1, stronger effect = lower value 1.07 | locus YJL129C, strain trk1, stronger effect = lower value 1.01 | locus YJL134W, strain LCB3, stronger effect = lower value 1.01 | locus YJL154C, strain vps35, stronger effect = lower value 1.01 | locus YJL164C, strain tpk1, stronger effect = lower value 1.03 | locus YJL166W, strain qcr8, stronger effect = lower value 1.02 | locus YJL168C, strain set2, stronger effect = lower value 1 | locus YJL187C, strain SWE1 (second series), stronger effect = lower value 0.992 | locus YJL187C, strain SWE1, stronger effect = lower value 1.04 | locus YJR043C, strain POL32, stronger effect = lower value 0.983 | locus YJR066W, strain TOR1, stronger effect = lower value 0.935 | locus YJR075W, strain HOC1, stronger effect = lower value 1.01
